High-throughput results deposited in PubChem BioAssay by National Center for Advancing Translational Sciences (NCATS).
DRD3 antagonist = qHTS of D3 Dopamine Receptor Antagonist: qHTS; D3R cells, DiscoveRx beta-arrestin luminescence, antagonist mode; stronger effect = lower value; max response, negative = inhibition, %; hit rate 2.5% among 360,000; in the data active means max response below about -50%; inconclusive means no clear call, values can overlap the other calls; further: on the % scale 0 is the no-effect control and ±100 the full control effect
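Cells plated overnight at 1500 cells/well, then exposed to library compounds with dopamine controls for 90 minutes at 37 degrees C. DiscoveRx reagent added for 30–60 minutes at room temperature; luminescence read, quantitative HTS format.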
D3 ag = qHTS of D3 Dopamine Receptor Agonist: qHTS; max activation, %; D3R DiscoveRx beta-arrestin cells, luminescence, 90 min; D(3) dopamine receptor (Homo sapiens), P35462; hit rate 0.58% among 410,000; in the data active means max activation above about 30%; further: 0% is about no effect
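Agonist-mode cell screen: cells plated at 1500/well and incubated overnight at 37 °C, then exposed to library compounds for 90 min at 37 °C. Detection reagent was added for 30–60 min at room temperature, and luminescence was read.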
MBNL1-CUG inh = qHTS Assay for Inhibitors of MBNL1-poly(CUG) RNA binding; Potency, µM (titrated, usually from 57.5 µM), without a hit: top-dose activity change, negative = inhibition, usual class: inhibitors; TR-FRET MBNL1-His/biotin-(CUG)12 binding, 665/545 ratio; Muscleblind-like protein 1 (Homo sapiens), Q9NR56; hit rate 0.036% among 280,000; AID 2675, 2010; active means well fitted inhibition curve with a large enough effect in the signal ratio, with a control signal flat, not every such curve was filed as active; inconclusive means small, poorly fitted or top-dose-only effect, or effect the other way, or a change in a side signal; inactive means no such curve, though single readings can be large or run the other way; the % refers to the signal ratio; further: potency means the concentration at half of the fitted maximal effect; on the % scale 0 is the no-effect control and ±100 the full control effect
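Inhibition of protein-RNA binding appears as loss of TR-FRET between terbium anti-His antibody on MBNL1-His and streptavidin-XL665 on biotin-(CUG)12. Activity is normalized to buffer-only and uninhibited-complex controls.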
PTHR1 agonist = qHTS for PTHR1 Agonists: Primary Screen; HEK293 GP2 PTHR1 cells, GloSensor cAMP luminescence, 1 h; Potency, µM (highest dose often 115 µM), inactives show at the highest dose activation, hits mostly activators; hit rate 0.075% among 410,000; further: potency means the concentration at half of the fitted maximal effect; nearly all actives have a fitted effect of over 55% in size
Target sequence (Q03431 whole entry, looked up): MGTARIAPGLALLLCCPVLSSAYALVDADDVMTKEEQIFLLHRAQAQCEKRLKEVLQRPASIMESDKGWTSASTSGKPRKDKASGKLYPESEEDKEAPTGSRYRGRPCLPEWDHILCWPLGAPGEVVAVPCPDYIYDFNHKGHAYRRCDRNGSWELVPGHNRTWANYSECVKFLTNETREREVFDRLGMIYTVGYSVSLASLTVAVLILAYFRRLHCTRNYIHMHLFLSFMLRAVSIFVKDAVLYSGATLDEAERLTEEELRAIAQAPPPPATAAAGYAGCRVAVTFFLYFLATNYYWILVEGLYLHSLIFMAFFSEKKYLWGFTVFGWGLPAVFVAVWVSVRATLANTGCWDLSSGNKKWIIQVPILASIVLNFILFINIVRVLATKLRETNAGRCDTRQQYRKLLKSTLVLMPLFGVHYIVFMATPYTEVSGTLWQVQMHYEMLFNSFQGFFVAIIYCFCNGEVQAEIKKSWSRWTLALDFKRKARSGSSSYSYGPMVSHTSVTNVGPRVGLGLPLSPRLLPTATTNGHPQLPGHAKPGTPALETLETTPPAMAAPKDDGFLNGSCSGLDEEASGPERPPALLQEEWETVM
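HEK-293-derived GP2 cells expressing PTHR1 and a GloSensor cAMP reporter, 3,000/well, plated overnight, given luciferin plus IBMX (each 0.5 mM as added) for 1 h at 37 °C, then compound for 1 h at 37 °C. Luminescence was read after 15 min at room temperature.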
a7 integrin act = qHTS for Activators of Integrin-Mediated Alleviation for Muscular Dystrophy. alpha7betagal myoblasts, beta-gal FDG fluorescence, 48 h. Potency, µM (titrated, usually from 38.3 µM), without a hit: top-dose activation, hits mostly activators. hit rate 0.064% among 350,000. AID 624291, 2012;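 further: potency means the concentration at half of the fitted maximal effect; 100% = response of the positive control SU9516; nearly all actives have a fitted effect of over 60% in size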
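Alpha7betagal+/- myoblasts (passage 13) were plated 16-24 hr, then exposed to compounds (1:260 dilution of DMSO stock) for 48 hours at 37C. After MPER lysis, β-galactosidase reporter activity was read as FDG fluorescence (ex 480/em 540) after 30 minutes.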
CBFb RUNX1 block = qHTS Assay for Compounds Blocking the Interaction Between CBF-beta and RUNX1 for the Treatment of Acute Myeloid Leukemia; AlphaScreen CBFb-His/RUNX1-biotin binding, biochemical; Potency, µM (titrated, usually from 59.8 µM), without a hit: at the top dose activity, negative = inhibition, most hits filed as inhibitors; 230,000 tested, under 10 active; AID 1477, 2009; further: % of control where 0% means no effect
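His-tagged CBF-beta and biotinylated RUNX1 (30 nM each) were premixed 20 min at room temperature, exposed to compound for 15 min, then given nickel-chelate and streptavidin AlphaScreen beads (50 ng each). After 90 min, AlphaScreen signal was read.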
MBNL1-CUG FRET = qHTS Assay for Inhibitors of MBNL1-poly(CUG) RNA binding: Initial hit validation from the primary screen | TR-FRET MBNL1-His / biotin-(CUG)12 binding, 60 min | hit rate 50% among 140 | Potency, µM (titrated, usually from 57.6 µM), inactives show at the highest dose activity change, negative = inhibition, most hits filed as inhibitors | AID 493199, 2011 | shares compounds with MBNL1-CUG inh
MBNL1 AlphaScrn = qHTS Assay for Inhibitors of MBNL1-poly(CUG) RNA binding: Initial hit validation in AlphaScreen assay for MBNL1-(CUG)12 binding; shares compounds with MBNL1-CUG inh; AlphaScreen MBNL1-His / biotin-(CUG)12 binding; Potency, µM (titrated, usually from 57.7 µM), for inactives: top-dose activity, negative = inhibition, actives largely listed as inhibitors; hit rate 30% among 140; AID 493205, 2011
MBNL1 HTRF CS = qHTS Assay for Inhibitors of MBNL1-poly(CUG) RNA binding: Counterscreen HTRF assay; His-Menin/biotin-MLL peptide TR-FRET counterscreen; shares compounds with MBNL1-CUG inh; Potency, µM (highest dose often 57.6 µM), without a hit: at the highest dose activity, negative = inhibition, most hits filed as inhibitors; hit rate 20% among 120
* = called active by the depositor; i = inactive; ? = inconclusive; · = no result shown; [ ] = remark or other dose. Only some compounds are listed: those with a hit (about 2.8% of all), similar ones and a draw of the others. Unless noted, the call rests on the fitted dose curve; in most records, active means well fitted curve in the direction sought with a large enough effect; inconclusive means small, poorly fitted or top-dose-only effect, or another doubt; inactive means no such curve, though single readings can be large; an effect the other way counts as inactive or inconclusive.

SMILES	DRD3 antagonist	D3 ag	MBNL1-CUG inh	PTHR1 agonist	a7 integrin act	CBFb RUNX1 block	MBNL1-CUG FRET	MBNL1 AlphaScrn	MBNL1 HTRF CS
Cc1ccc(S(=O)(=O)N[C@H]2COC(=O)[C@@H](C)COC(=O)C/C=C\[C@H]2C)cc1	·	·	·	·	·	12.1%[13.1 µM]	·	·	·
COc1ccc(NC(=O)Nn2cnnc2)cc1OC	5.0	2.7	39.8µM*	-22.9%	7.6%	·	25.9µM*	-2.8%	?
O=C(Nc1ccc(F)c(Cl)c1)Nn1cnnc1	·	·	39.8µM*	·	·	·	13µM*	-18.5%	?
CCCCn1c(N)c(N(Cc2ccccc2)C(=O)COc2ccccc2F)c(=O)[nH]c1=O	-3.6	-1.4	·	-27.7%	3.5%	·	·	·	·
Cc1cc(C(=O)Nc2c(F)c(F)c(F)c(F)c2F)n(-c2ccccc2)n1	-5.0	1.9	1.7%	i	19.9%	20.2%	·	·	·
c1csc(C(c2nnnn2C2CCCCC2)N2CCCC3(CCCCC3)C2)c1 (stereo not drawn)	-14.5	1.0	25.1µM*	i	-22.7%	9.3%	-19.0%	-21.0%	-4.2%
COC(=O)c1ccc(=O)c2nc3/c(=C/O)c(O)cc(=O)c3[nH]c12	-4.3	9.3	?	-3.2%	20.9%	·	0.259µM*	0.291µM*	5.2%
OC1(c2ccc(Cl)cc2)CCN(Cc2cn[nH]c2-c2ccccc2)CC1	-97.6*	-12.5	10µM*	i	13.2%	-25.4%	41.1µM*	-10.3%	-12.3%
CCn1c(SCC(=O)Nc2nc(C)c(C)s2)nnc1-c1cccs1	12.9	0.0	39.8µM*	-86.7%	24.4%	2.1%	-3.6%	-11.6%	2.4%
N#Cc1c(-c2ccccc2)nc(SCC(=O)N2c3ccccc3Sc3ccccc32)[nH]c1=O	-3.6	-7.5	9.3%	i	14.9%	-1.1%	·	·	·
O=C1c2c(O)ccc(O)c2C(=O)c2c(NCCNCCO)ccc(NCCNCCO)c21	-19.4	-14.9	?	-34.5%	-2.6%	?	1.58µM*	?	-5.7%[19.2 µM]
O=S(=O)(N/N=C\c1ccc(-c2ccccc2Cl)o1)c1ccccc1	-52.3*	2.1	20µM*	i	0.0%	3.8%	7.6%	-11.3%	6.8%
COc1ccc(NC(=O)NC(C(F)(F)F)C(F)(F)F)cc1	-18.6	0.4	31.6µM*	-27.4%	-13.9%	4.3%	?	-2.4%	?
COc1ccc(OC)c(NC(=S)Nc2ccccc2)c1	-18.0	-5.7	7.3%	-2.9%	-27.3%	·	·	·	·
Cc1ccc(NC(=O)CSc2ncc(S(=O)(=O)c3ccccc3)c(=O)[nH]2)cc1C	8.6	6.5	25.1µM*	i	16.2%	-2.3%	?	?	6.1%
C=CCn1c(NS(=O)(=O)c2ccccc2)c(S(=O)(=O)c2ccc(C)cc2)c2nc3ccccc3nc21	-10.8	-9.7	20µM*	-28.2%	-4.5%	-3.7%	4.0%	?	0.2%
O=c1cc(CSc2nnc(Nc3ccccc3)s2)nc2sccn12	-2.5	5.8	1.7%	i	-10.3%	-0.8%	·	·	·
O=C(C[n+]1cccc(CNC(=O)c2ccc(OC(F)F)cc2)c1)Nc1ccc(F)cc1	-27.9	-12.2	?	i	16.3%	6.3%	·	·	·
Cc1ccc(F)cc1C(=O)N1CCCCC1c1cc(C(=O)Nc2cccc(C#N)c2)no1 (stereo not drawn)	7.1	0.7	·	i	·	·	·	·	·
O=C(O)CCc1ccc(-c2ccccc2)n1-c1cccc(Br)c1	·	-1.4	·	i	·	·	·	·	·
O=C(NCCCN1CCOCC1)NC1CCCCC1	-22.9	2.1	-9.6%	i	5.2%	4.9%	·	·	·
Cc1cc2oc(=O)cc(CN3CCC(C)CC3)c2c(C)c1Cl	20.6	0.1	-7.4%	-42.5%[57.5 µM]	15.5%	13.5%	·	·	·
N#Cc1ccc(NC(=S)N2CCC3CC2c2cc(-c4ccc5c(c4)OCO5)ccc23)cc1 (stereo not drawn)	5.6	5.8	·	-23.4%	·	·	·	·	·
CCOC(=O)CCCCC(=O)c1[nH]c(=O)[nH]c1Cn1cnc2ccccc21	-15.3	0.1	10µM*	i	18.7%	-12.7%	10.3µM*	2.59µM*	25.9µM*
COc1ccc(CCNC(=O)C2CC(=O)N(c3ccccc3)C2)cc1OC (stereo not drawn)	10.8	-12.0	11.2%	i	-0.7%	26.0%	-4.9%	-2.1%	1.3%
Cn1c(=O)c2c(ncn2CCO)n(C)c1=O	0.0	-67.6	0.8%	i	·	-2.4%	1.2%	-0.2%	2.1%
COc1ccc(N2CCN(S(=O)(=O)c3ccc(CC(C)C)cc3)CC2)cc1	·	2.5	·	i	·	·	·	·	·
C[C@@H]1O[C@@H](OC[C@H]2O[C@@H](Oc3c(-c4ccc(O)c(O)c4)oc4cc(O)cc(O)c4c3=O)[C@H](O)[C@@H](O)[C@@H]2O)[C@H](O)[C@H](O)[C@H]1O	21.7	3.3	?	13.2%	·	-27.7%	?	?	16.6%
CN(C(=O)COC(=O)c1ccc(-c2ccc(O)cc2)cc1)C1CCS(=O)(=O)C1 (stereo not drawn)	0.4	-8.9	39.8µM*	-19.9%	-2.7%	13.4%	?	20.6µM*	-12.9%
